The source of these data is the supplement of paper PMC10681739.

The target of assay [1] is T1, ETS1 (UniProt P14921).
T1 sequence: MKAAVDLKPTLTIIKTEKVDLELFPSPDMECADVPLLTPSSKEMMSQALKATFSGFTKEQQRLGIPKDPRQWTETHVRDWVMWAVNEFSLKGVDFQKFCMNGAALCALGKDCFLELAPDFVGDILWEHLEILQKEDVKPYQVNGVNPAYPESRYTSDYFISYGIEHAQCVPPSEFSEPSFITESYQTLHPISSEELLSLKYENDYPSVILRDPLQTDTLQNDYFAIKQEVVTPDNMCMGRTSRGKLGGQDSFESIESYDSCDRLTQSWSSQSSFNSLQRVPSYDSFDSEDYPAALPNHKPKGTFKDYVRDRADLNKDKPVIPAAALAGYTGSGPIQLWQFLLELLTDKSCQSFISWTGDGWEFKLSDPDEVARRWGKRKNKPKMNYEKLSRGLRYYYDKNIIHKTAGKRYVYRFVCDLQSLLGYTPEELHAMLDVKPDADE
Nature of the assay: ETS1 binding intensity (PBM fluorescence), ETS1 alone (arbitrary fluorescence units); higher = stronger binding. Conditions: ETS1 concentration 1 nM; RUNX1 concentration 0 nM.

For assay [2], the target named is RUNX1 (UniProt Q01196). Kind of assay: RUNX1 binding intensity (PBM fluorescence), RUNX1 alone (arbitrary fluorescence units); higher = stronger binding. Conditions: RUNX1 concentration 2 nM; ETS1 concentration 0 nM. As to the method:
(§1)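 Cooperative gcPBM on 36-bp genomic probes with neighbouring ETS1 and RUNX1 sites. Recombinant human RUNX1 (2 nM) was incubated alone or with ETS1 (25 nM) and detected with anti-RUNX1 antibody plus Alexa488 secondary. Values are medians over 4 replicate spots; the RUNX1+ETS1 data were normalised to the RUNX1-only data. The probes sit in constant array flanks that are not printed.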

Assay [3] deals with T1, ETS1. Kind of assay: ETS1 binding intensity (PBM fluorescence) in presence of RUNX1, normalised to ETS1-only experiment (arbitrary fluorescence units); higher = stronger binding. Conditions: ETS1 concentration 1 nM; RUNX1 concentration 25 nM.
Assay [4] has as its target RUNX1 (UniProt Q01196). Kind of assay: RUNX1 binding intensity (PBM fluorescence) in presence of ETS1, normalised to RUNX1-only experiment (arbitrary fluorescence units); higher = stronger binding. To be noted: RUNX1 concentration 2 nM; ETS1 concentration 25 nM. The protocol: as §1
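For RUNX1 binding intensity (PBM fluorescence) in presence of ETS1, normalised to RUNX1-only experiment in this document: Full-length recombinant human ETS1 or RUNX1 bound to double-stranded 36-bp genomic probes on microarrays, detected by protein-specific primary antibody and Alexa488 secondary, spot fluorescence as median of four replicate spots.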
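For RUNX1 binding intensity (PBM fluorescence), RUNX1 alone in this document: Full-length recombinant human RUNX1 bound to double-stranded 36-bp genomic probes on a high-density microarray, scored as Alexa488 fluorescence per spot via anti-RUNX1 antibody, median of four replicate spots.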

RUNX1, sequence (Q01196 whole entry): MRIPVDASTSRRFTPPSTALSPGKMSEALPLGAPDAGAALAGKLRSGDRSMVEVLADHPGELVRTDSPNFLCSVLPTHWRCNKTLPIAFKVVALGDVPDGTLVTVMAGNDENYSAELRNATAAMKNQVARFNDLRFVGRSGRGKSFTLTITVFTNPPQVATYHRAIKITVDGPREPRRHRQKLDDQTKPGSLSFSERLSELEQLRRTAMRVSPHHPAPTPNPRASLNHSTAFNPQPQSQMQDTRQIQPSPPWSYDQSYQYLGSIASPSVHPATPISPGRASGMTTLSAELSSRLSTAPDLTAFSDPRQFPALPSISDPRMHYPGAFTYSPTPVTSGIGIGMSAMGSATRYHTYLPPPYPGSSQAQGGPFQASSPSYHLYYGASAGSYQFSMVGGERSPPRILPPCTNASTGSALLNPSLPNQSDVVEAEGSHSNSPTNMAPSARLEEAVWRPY

As for ACGGTGTGTCTCATTTCCTGTGGGTAACAGGCACCA, the ETS1 binding intensity in assay [1] is 2120; in assay [3], 3240. The RUNX1 binding intensity in assay [2] turned out to be 935; in assay [4], 1720.
On to CACCGGAAAAGGCAAGCGCGGCCGCGCGGTTGGCGC, for which the values for the ETS1 binding intensity in assay [1] and in assay [3] were 675 and 1090, respectively. The RUNX1 binding intensity in assay [2] was determined as 745; in assay [4], 1160.
The sequence GTGAACTTCCTCCCCCACTGCCTATTTTTACCGCAG registered an ETS1 binding intensity in assay [1] of 624. For the same sequence, the RUNX1 binding intensity in assay [2] worked out at 1820; in assay [4], 3950.
Regarding TCTGTGACTACGCGGATGTTGTGGGCGGCTACATGC, the ETS1 binding intensity in assay [1] stood at 1000. Besides, the figures for the RUNX1 binding intensity in assay [2] and in assay [4] were 749 and 869, respectively.
As to TGGGGACAGGAAATGTTTACTGCCTGTGGCTTGCTG, the ETS1 binding intensity in assay [1] was 3340. The values for the RUNX1 binding intensity in assay [2] and in assay [4] were 705 and 981, respectively.
As for TAGCCACGAACCGGAAACGTTAAACCACAGCTCCGT, the ETS1 binding intensity in assay [1] was determined as 9650. The RUNX1 binding intensity worked out at 994 in assay [2] and 5730 in assay [4].
In assay [1], TGCAGTCGTGAAAAAGGAAGTGGTTAAAGTGGCTAC registered an ETS1 binding intensity of 3680. For the same sequence, the RUNX1 binding intensity in assay [2] was 753; in assay [4], 1600.
As for CTACCGGAAATGCAGCACCACGTAAAATGCGGTCGG, the ETS1 binding intensity in assay [1] was found to be 3650. The RUNX1 binding intensity was found to be 912 in assay [2] and 2050 in assay [4].
In turn, GTACGACAGCGGGTTCCGGTGACCACGAAGGCGGCA had an ETS1 binding intensity in assay [1] of 404. Also, the values for the RUNX1 binding intensity in assay [2] and in assay [4] were 938 and 1180, respectively.
Consider GCGCCAGTCACCGTTTCCTGTGGTTTGCTGCCCGCC, for which the ETS1 binding intensity in assay [1] is 1790. Also, the RUNX1 binding intensity in assay [2] was 1050; in assay [4], 2810.
In the case of GCTCTGGGTCACACAGGATGTGGTTTTTGAAGTTTG, the ETS1 binding intensity in assay [1] worked out at 8060. Besides, the RUNX1 binding intensity in assay [2] stood at 1210; in assay [4] it was 10400.
Consider ACTGAACAAACCGGATGTGGTTGCCACCTGCAATCT, for which the ETS1 binding intensity in assay [1] was determined as 19800. For the same sequence, the RUNX1 binding intensity in assay [2] came to 848; in assay [4], 21800.
In the case of CTCTTCCTGCCTGTCCGTGGCTGGTGTGGTTTGCGT, the ETS1 binding intensity was determined as 457 in assay [1] and 616 in assay [3]. The RUNX1 binding intensity in assay [2] is 958; in assay [4] it was 2670.
